# Measurements reported in PubChem BioAssay (NCATS).
# Inconclusive results are not listed. Values without a mark were called inactive. Active and inactive are the calls of the source. Calls come from the whole dose curve; as a rule, active = well fitted inhibition curve with a large enough effect; inconclusive = small, poorly fitted or top-dose-only effect; inactive = flat fitted curve, though single readings scatter.
# Assay: P-glycoprotein substrates identified in KB-8-5-11 adenocarcinoma cell line, qHTS therapeutic library screen (AID 1346987); note: nearly all actives have a fitted effect of over 65% in size
# Conditions: KB-8-5-11 (P-gp overexpressing) viability, CellTiter-Glo, 72 h; series mostly up to 44.5 µM; activity change, negative = cytotoxicity: at the top concentration
# In short: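 KB-8-5-11: colchicine-selected sub-line of KB-3-1 over-expressing P-gp; assay medium lacked colchicine. 72 h drug exposure at 37 degree C, CellTiter-Glo.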
# % is set by controls: 0 for no effect and ±100 for the full control effect; potency is the fitted concentration of half-maximal effect.
Compound,Potency,"activity change, negative = cytotoxicity",outcome
CNCCC=C1c2ccccc2CCc2ccccc21,20.6 µM (active),–,–
CC(=O)c1ccc2c(c1)N(CCCN1CCC(CCO)CC1)c1ccccc1S2,–,-19% [at 17.3 µM],–
CN(C/C=C/c1ccccc1)Cc1cccc2ccccc12,–,0.409%,–
CC1(C)O[C@@H]2C[C@H]3[C@@H]4C[C@H](F)C5=CC(=O)CC[C@]5(C)[C@H]4[C@@H](O)C[C@]3(C)[C@]2(C(=O)CO)O1,–,-12.6% [at 17.3 µM],–
C[C@@H]1C[C@H]2[C@@H]3C[C@H](F)C4=CC(=O)C(Cl)=C[C@]4(C)[C@@]3(F)[C@@H](O)C[C@]2(C)[C@@]1(O)C(=O)CO,–,-0.569%,–
CN1[C@@H]2CC[C@H]1CC(OC(=O)c1c[nH]c3ccccc13)C2 (stereo not given in full),–,8.14%,–
C/C=C/c1ccc(OC)cc1,–,1.26%,–
Cc1c(C(C)C)c(=O)n(-c2ccccc2)n1C,–,0.465%,–
COc1ccc(C2C(=O)c3ccccc3C2=O)cc1,–,-4.16%,–
CCCN1CCCC[C@H]1C(=O)Nc1c(C)cccc1C,–,-13.6%,–
CCCCOc1cc(C(=O)NCCN(CC)CC)c2ccccc2n1,–,-27.3% [at 17.3 µM],–
CC(=O)N/N=C/c1ccc([N+](=O)[O-])o1,–,-21.6%,–
CC(=O)OCC(=O)[C@@]1(O)[C@H](C)C[C@H]2[C@@H]3CCC4=CC(=O)C=C[C@]4(C)[C@@]3(F)[C@@H](O)C[C@@]21C,inactive,–,–
COc1cc(C=C2CCC/C(=C\c3ccc(O)c(OC)c3)C2=O)ccc1O,25.9 µM (active),–,–
CN(C)CCOc1ccccc1Cc1ccccc1,–,-24.1%,–
NC[C@H]1O[C@H](O[C@H]2[C@H](O[C@@H]3O[C@H](CO)[C@@H](O)[C@H]3O)C(O)[C@H](N)C[C@@H]2N)[C@H](N)[C@@H](O)[C@@H]1O (stereo not given in full),–,-6.78% [at 17.3 µM],–
CCCSS/C(CCO)=C(\C)N(C=O)Cc1cnc(C)nc1N,–,6.47%,–
CCCCCCCCCCCCCCCCCC(=O)OCC(O)CO (stereo not given),–,-1.81%,–
CC[N+](CC)(CCNC(=O)C(=O)NCC[N+](CC)(CC)Cc1ccccc1Cl)Cc1ccccc1Cl,–,-1.49%,–
NC[C@H]1O[C@H](O[C@H]2[C@H](O)[C@@H](O[C@H]3O[C@H](CO)[C@@H](O)[C@H](N)[C@H]3O)[C@H](N)C[C@@H]2N)[C@H](N)[C@@H](O)[C@@H]1O,inactive,–,–
CC(C)(C)NC(=O)[C@@H]1CN(Cc2cccnc2)CCN1C[C@@H](O)C[C@@H](Cc1ccccc1)C(=O)N[C@H]1c2ccccc2C[C@H]1O,–,–,inactive
CCCCS(=O)(=O)N[C@@H](Cc1ccc(OCCCCC2CCNCC2)cc1)C(=O)O,inactive,–,–
O=C(CCN1CCC(c2ccccc2)C1)c1ccc2c(c1)OCCO2 (stereo not given),–,-5.27%,–
Oc1c(Cl)cc(Cl)cc1Sc1cc(Cl)cc(Cl)c1O,4.61 µM (active),–,–
COc1cccc2c1C(=O)c1c(O)c3c(c(O)c1C2=O)C[C@@](O)(C(=O)CO)C[C@@H]3O[C@H]1C[C@H](N)[C@H](O)[C@H](C)O1,–,-30.5%,–
CC(=O)[C@H]1CC[C@H]2[C@@H]3C[C@H](C)C4=CC(=O)CC[C@]4(C)[C@H]3[C@@H](O)C[C@]12C,6.99 µM (active),–,–
Cc1cc(=O)n(-c2ccccc2)n1C,–,16%,–
CC(=O)O[C@]1(C(C)=O)CC[C@H]2[C@@H]3C[C@H](C)C4=CC(=O)CC[C@]4(C)[C@H]3CC[C@@]21C,10.3 µM (active),–,–
CC(=O)Oc1ccc2c(c1)CC[C@@H]1[C@@H]2CC[C@]2(C)[C@@H](O)CC[C@@H]12,5.17 µM (active),–,–
OC[C@H]1O[C@H](O[C@]2(CCl)O[C@H](CCl)[C@@H](O)[C@@H]2O)[C@H](O)[C@@H](O)[C@H]1Cl,–,–,inactive
